# This is a sample that favours compounds with a hit; in the whole collection about 9.8% have one here.
# ALDH1A1 inh: blocks purified human ALDH1A1 activity; P00352; Purified ALDH1A1, NADH fluorescence, propionaldehyde substrate; Potency, µM (highest dose often 75.3 µM), for the others: at the highest dose activity, negative = inhibition, actives largely listed as inhibitors; hit rate 7.3% among 220,000; AID 1030; active means well fitted inhibition curve with a large enough effect, not every such curve was filed as active; inconclusive means small, poorly fitted or top-dose-only effect, or another doubt; inactive means no such curve, though single readings can be large or run the other way;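 further: potency means the concentration at half of the fitted maximal effect; plate controls were no enzyme wells and a reference inhibitor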
# HPGD block: inhibitors of human 15-hydroxyprostaglandin dehydrogenase (HPGD). P15428. purified HPGD, NADH fluorescence kinetic, PGE2 substrate. Potency, µM, for the others: top-dose activity change, negative = inhibition, actives largely listed as inhibitors. hit rate 4.3% among 150,000; active means well fitted inhibition curve with a large enough effect, not every such curve was filed as active; inconclusive means small, poorly fitted or top-dose-only effect, or another doubt; inactive means no such curve, though single readings can be large or run the other way; further: potency means the concentration at half of the fitted maximal effect; on the % scale 0 is the no-effect control and ±100 the full control effect
# Target sequence (P15428 whole entry, looked up): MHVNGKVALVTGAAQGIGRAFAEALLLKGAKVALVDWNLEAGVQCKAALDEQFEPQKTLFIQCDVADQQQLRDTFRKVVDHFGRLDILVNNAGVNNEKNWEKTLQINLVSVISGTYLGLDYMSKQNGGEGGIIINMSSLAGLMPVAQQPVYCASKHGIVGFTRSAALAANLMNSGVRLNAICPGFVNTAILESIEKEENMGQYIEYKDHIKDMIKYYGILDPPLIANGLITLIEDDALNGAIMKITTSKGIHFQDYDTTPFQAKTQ
#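 20 nM HPGD preincubated 15 min at room temperature with compound in 50 mM Tris-HCl pH 8, 0.01% Tween 20. Started with 1 mM NAD+ and 30 uM prostaglandin E2; NADH fluorescence (360/450 nm) read 5 times over 30-s intervals, last minus first.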
# JMJD2E inh: inhibitors of human JMJD2E histone demethylase. JMJD2E catalytic domain, FDH-coupled NADH fluorescence (FDH is formaldehyde dehydrogenase). hit rate 1.6% among 230,000. Potency, µM (highest dose often 57.1 µM), for inactives: top-dose activity change, negative = inhibition, most hits filed as inhibitors; active means well fitted inhibition curve with a large enough effect, not every such curve was filed as active; inconclusive means small, poorly fitted or top-dose-only effect, or another doubt; inactive means no such curve, though single readings can be large or run the other way;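 further: potency means the concentration at half of the fitted maximal effect; 0% = wells with enzyme and -100% = buffer wells without enzyme; nearly all actives have a fitted effect of over 50% in size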
# Target sequence (B2RXH2 1-337 limits assumed): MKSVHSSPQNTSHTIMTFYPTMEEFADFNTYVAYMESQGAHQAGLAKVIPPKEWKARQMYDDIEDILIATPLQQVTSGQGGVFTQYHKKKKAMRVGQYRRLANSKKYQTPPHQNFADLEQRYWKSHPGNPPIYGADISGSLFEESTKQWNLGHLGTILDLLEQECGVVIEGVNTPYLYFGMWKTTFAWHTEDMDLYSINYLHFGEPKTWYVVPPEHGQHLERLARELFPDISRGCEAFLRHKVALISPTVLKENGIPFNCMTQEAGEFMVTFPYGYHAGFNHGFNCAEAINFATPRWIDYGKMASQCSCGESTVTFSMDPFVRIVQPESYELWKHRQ
# HttQ103 aggreg: inhibitors of mutant huntingtin aggregate formation in PC12 cells | PC12 HttQ103-GFP aggregates, Acumen cytometry, 40 h | Potency, µM (doses to about 46.1 µM), without a hit: at the top dose activity change, negative = inhibition, usual class: inhibitors | hit rate 1.1% among 220,000; further: potency means the concentration at half of the fitted maximal effect; on the % scale 0 is the no-effect control and ±100 the full control effect; nearly all actives have a fitted effect of over 60% in size
#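 Quantitative HTS on tebufenozide-induced (100 nM) PC12 cells stably expressing polyQ103 Huntingtin exon 1–GFP. Reduction of bright GFP aggregates, detected by laser scanning cytometry after lysis, identified actives across the titration.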
# CBFb RUNX1 block: CBF-beta/RUNX1 interaction disruption; Q01196+Q13951; AlphaScreen CBFb-His/RUNX1-biotin binding, biochemical; Potency, µM (titrated, usually from 59.8 µM), inactives show top-dose activity, negative = inhibition, actives largely listed as inhibitors; 230,000 tested, under 10 active; AID 1477; further: % of control where 0% means no effect
#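 AlphaScreen proximity signal reports loss of binding between His-tagged CBF-beta and biotin-labelled RUNX1, each at 30 nM. Proteins are pre-associated for 20 minutes, compounds added for 15 minutes, then beads for 90 minutes, all at ambient temperature.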
# HTT ATP protect: protects HTT-Q103 PC12 cells, measured by ATP. PC12 HTT-Q103 induced, cytoprotection, ATP luminescence, 40 h. hit rate 0.14% among 230,000. AID 1471. Potency, µM (series often up to 56.4 µM), inactives show cytoprotection (ATP increase), most hits filed as activators; further: potency means the concentration at half of the fitted maximal effect; % of control where 0% means no effect; nearly all actives have a fitted effect of over 45% in size
#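 ATP quantification (ATPlite) reports survival of PC12 cells in which tebufenozide, 100 nM final, switches on Htt exon 1 with 103 glutamines linked to GFP; compounds are titrated.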
# * marks the source's active call; other numbers are inactive results; ? = inconclusive; / = no result shown; [ ] = another dose, or the depositor's remark. Unless noted, the call rests on the fitted dose curve; in most records, active means well fitted curve in the direction sought with a large enough effect; inconclusive means small, poorly fitted or top-dose-only effect, or another doubt; inactive means no such curve, though single readings can be large; an effect the other way counts as inactive or inconclusive.
SMILES,ALDH1A1 inh,HPGD block,JMJD2E inh,HttQ103 aggreg,CBFb RUNX1 block,HTT ATP protect
O=C(/C=C/c1ccc(O)c(O)c1)O[C@H]1C[C@@](O)(C(=O)O)CC(O)C1O (stereo not given in full),-1.7%,4.1%,15.8µM*,/,0.4%,?
O=C(c1cccc(-c2nnc(-c3ccccc3)o2)c1)N1CCCCC1,?,7.94µM*,0.9%,-12.6%,6.2%,-22.6%
Cc1cc(C(=O)c2ccc(C(C)(C)C)cc2)c(NC(=O)CCl)s1,11.2µM*,3.6%,5.8%,24.1%,-0.1%,1.0%[10 µM]
Cc1cccc(N2C(=O)CN(Cc3sccc3C)C2=S)c1,-0.8%,14.1µM*,-5.2%,-18.9%,-0.2%,25.2%[10 µM]
NS(=O)(=O)c1cccc(NC(=O)COC(=O)C2CCCCC2)c1,-3.8%,/,-1.2%,4.1%,-1.3%,-15.2%
Cc1[nH]n(-c2ccc(Br)cc2)c(=O)c1C=Nc1ccc(S(=O)(=O)Nc2nccs2)cc1,-10.5%,14.1µM*,17.6%,-0.6%,-18.1%,1.2%[10 µM]
O=C(N/N=C/c1ccc(O)c(O)c1)c1cccc(S(=O)(=O)N2CCCCC2)c1,-12.4%,/,15.8µM*,15.4%,-15.3%,-49.0%
Cc1c(C(=O)OCC(=O)N2CC(C)OC(C)C2)oc2ccc(Br)cc12 (stereo not given),0.178µM*,?,1.8%,-10.0%,3.3%,24.9%[10 µM]
Cc1cccc(/C=N\NC(=O)c2ccc(Cl)cc2)c1O,7.8%,/,15.8µM*,0.447µM*,-4.1%,-82.1%[10 µM]
Cc1ccc(S(=O)(=O)NCC(=O)NCC(=O)N2CCN(c3ncccn3)CC2)cc1C,/,/,?,39.0%[9.22 µM],9.2%,32.8%[10 µM]
O=C(c1ccco1)N1CCN(C(c2ccccc2Cl)c2nnnn2Cc2cccs2)CC1 (stereo not given),12.6µM*,-9.9%,9.1%,19.6%,-0.7%,12.2%
CC(Cc1ccccc1)C(=O)NCc1ccccn1 (stereo not given),1.0%,-8.7%,-1.5%,-17.4%,6.6%[2.36 µM],1.5%
O=C(Nc1ccc2c(c1)OCCO2)C1CCN(C(=O)c2ccc(Br)cc2)CC1,?,-15.4%,0.5%,1.9%,2.6%,4.1%[0.074 µM]
COc1ccc(-c2c(C#N)c(SCC(N)=O)nc3c2CCCC3)cc1,?,0.3%,?,7.2%,-3.0%,-8.8%[10 µM]
N#Cc1c(Cl)nc(SCc2ccccc2)nc1-c1ccccc1,31.6µM*,2.82µM*,6.2%,?,-4.9%,-2.7%
Cc1cccc(OCc2n[nH]c(=S)o2)c1C,17.8µM*,/,3.3%,/,2.7%,/
Cc1cc(O)c(C(C)C)cc1NS(=O)(=O)c1ccccc1,14.1µM*,-8.1%,-0.3%,5.01µM*,3.4%,5.5%[0.074 µM]
COc1cccc(C(=O)N2CCN(C(=O)c3cccc(F)c3)CC2)c1,?,-1.2%,-3.2%,-9.5%,-0.7%,7.4%[10 µM]
N[C@@H](CNO)C(=O)O,10.3%[13.5 µM],-10.9%,/,/,/,-1.2%[10 µM]
Cc1cccn2c(=O)c(C=O)c(N3CCCCCC3)nc12,11.2µM*,-24.1%,2.2%,?,0.0%,9.5%
O=C(c1ccc(-c2nnc(Nc3ccccc3)c3ccccc23)cc1)N1C[C@H]2C[C@H](C1)c1cccc(=O)n1C2,13.0%,31.6µM*,-1.6%,11.1%,-3.8%,-22.8%
Oc1sc(C=Nc2ccccc2)c2ccccc12,22.4µM*,-24.4%,-22.6%,9.8%,-2.2%,-4.0%[10 µM]
NS(=O)(=O)c1cccc(NC(=O)CN2CCc3ccccc32)c1,7.94µM*,/,-0.3%,-2.4%,-16.9%,-6.1%
CCOC(=O)c1c(NC(=O)CSc2nnc(C)c(=O)[nH]2)sc(C)c1C,2.0%,/,-0.9%,6.0%,-6.1%,/
CCn1c2ccccc2c2nnc(SCC(=O)NC3CCS(=O)(=O)C3)nc21 (stereo not given),-3.0%,31.6µM*,-5.2%,-6.8%,-5.5%,-15.0%[10 µM]
SMILES,ALDH1A1 inh,HPGD block,JMJD2E inh,HttQ103 aggreg,CBFb RUNX1 block,HTT ATP protect
CCOC(=O)CCCSc1nc2sc(C)c(C)c2c(=O)[nH]1,0.8%,?,8.6%,-10.1%,15.2%,-9.7%
CC(C)(C)OCC1CO1 (stereo not given),16.3%,-0.6%,/,/,-1.5%[21.7 µM],-1.6%
Clc1ccc(OCc2nnc(SCc3nnc(-c4ccccc4)o3)o2)c(Cl)c1,?,7.94µM*,3.1%,16.2%,0.1%,3.7%
Cn1c(/C(C#N)=C(\O)c2ccc([N+](=O)[O-])cc2)nc2ccccc21,2.4%,/,9.7%,2.9%,13.3%,2.4%
CC1=NN(C(=O)c2cc(C)nn2C)C(O)(C(F)(F)F)C1 (stereo not given),-3.0%,-2.5%,4.8%,-8.2%,4.5%,/
CC/C=C\C/C=C\C/C=C\CCCCCCCCCC(=O)O,2.3%,-5.7%,8.7%,/,2.1%,22.4%
COc1cc(/C=C(\C#N)c2nc3ccc(C)cc3[nH]2)c([N+](=O)[O-])cc1OC,3.7%,-12.1%,3.9%,20.8%,-14.6%,-30.8%
CCn1c(C)[n+](CC)c2ccc(S(=O)(=O)N(C)C)cc21,-1.0%,/,?,/,-6.5%,/
COC(=O)c1sc(NC(=O)c2ccc(Cn3cc(Cl)cn3)o2)c(C#N)c1C,3.55µM*,15.8µM*,?,?,-3.9%,-7.7%
CCOC(=O)c1nc(C)sc1-c1ccnn1S(=O)(=O)c1ccccc1C(F)(F)F,?,/,-2.8%,-11.3%[9.22 µM],6.8%,14.0%[10 µM]
O=S(=O)(N/N=C/c1ccc(OC2CSC2)cc1)c1ccccc1,?,-11.8%,-0.3%,-1.3%,-6.1%,1.6%[10 µM]
CCOC(=O)C1(Cc2cccc(Cl)c2)CCCN(C(=O)C2CC2)C1 (stereo not given),0.7%,/,1.8%,-2.5%[9.22 µM],26.7%,8.2%[10 µM]
COc1ccc(-c2nnc3n2-c2ccccc2SC3)cc1OC,15.8µM*,35.5µM*,3.8%,17.9%,2.6%,9.8%
Cc1cc(F)ccc1NCc1ccccc1[N+](=O)[O-],0.631µM*,/,-9.1%,4.4%[9.22 µM],7.5%,-13.4%[10 µM]
COc1ccc(CCN2C(=O)CC(C(N)=O)SC2=Nc2ccc(F)cc2)cc1OC (stereo not given),-0.2%,/,-9.1%,6.4%[9.22 µM],1.0%,?
CCc1nnc(SCc2ccc(OC)c(Br)c2)n1N,28.2µM*,-24.4%,4.9%,4.8%,-14.2%,3.2%
Cc1ccc(/C=N/n2cnc3sc(-c4ccccc4)cc3c2=O)o1,31.6µM*,?,-12.7%,-12.1%,7.0%,-22.6%
CC1=NOC(=O)/C1=C\c1ccc2c(c1)OCO2,12.6µM*,/,?,4.1%,-1.8%,-19.0%
CC(=O)C(C(C)=O)C1(O)C(=O)c2ccccc2C1=O,1.58µM*,6.6%,-27.6%,26.6%,26.1%,7.9%[10 µM]
CCOc1ccc(N2C(=O)CC(SCCN)C2=O)cc1 (stereo not given),3.16µM*,-5.6%,0.3%,15.3%,-1.4%,-84.2%

# Compound activity as filed in PubChem BioAssay.
